Screening results as filed in PubChem BioAssay.
Compounds with a hit are over-represented: about 4.4% of the library has one in this group of screens.
TRHR ag: activates the human TRH receptor; P34981; TRHR cells, calcium flux fluo-8, FDSS agonist mode; activation, % at 2 µM; 360,000 compounds, 0.18% hits; AID 493084; note: 0% is about no effect
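TRHR-expressing cells, plated overnight in medium with 10% serum, were loaded with fluo-8 calcium dye at room temperature. After a 10 s baseline, library compound was pin-added and calcium release was recorded kinetically (ex 480/em 530) as agonist response.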
USP1 inh: blocks the human USP1/UAF1 deubiquitinase complex | recombinant USP1/UAF1, Ub-Rhodamine cleavage fluorescence | Potency, µM (highest dose often 57.1 µM), for inactives: at the top dose activity change, negative = inhibition, hits mostly inhibitors | O94782 | 390,000 compounds, 0.23% hits; active = well fitted inhibition curve with a large enough effect; inconclusive = small, poorly fitted or top-dose-only effect; inactive = no such curve, though single readings can be large or run the other way; note: potency is the fitted concentration of half-maximal effect; % is set by controls: 0 for no effect and ±100 for the full control effect; nearly all actives have a fitted effect of over 60% in size
Target sequence (O94782 whole entry, looked up): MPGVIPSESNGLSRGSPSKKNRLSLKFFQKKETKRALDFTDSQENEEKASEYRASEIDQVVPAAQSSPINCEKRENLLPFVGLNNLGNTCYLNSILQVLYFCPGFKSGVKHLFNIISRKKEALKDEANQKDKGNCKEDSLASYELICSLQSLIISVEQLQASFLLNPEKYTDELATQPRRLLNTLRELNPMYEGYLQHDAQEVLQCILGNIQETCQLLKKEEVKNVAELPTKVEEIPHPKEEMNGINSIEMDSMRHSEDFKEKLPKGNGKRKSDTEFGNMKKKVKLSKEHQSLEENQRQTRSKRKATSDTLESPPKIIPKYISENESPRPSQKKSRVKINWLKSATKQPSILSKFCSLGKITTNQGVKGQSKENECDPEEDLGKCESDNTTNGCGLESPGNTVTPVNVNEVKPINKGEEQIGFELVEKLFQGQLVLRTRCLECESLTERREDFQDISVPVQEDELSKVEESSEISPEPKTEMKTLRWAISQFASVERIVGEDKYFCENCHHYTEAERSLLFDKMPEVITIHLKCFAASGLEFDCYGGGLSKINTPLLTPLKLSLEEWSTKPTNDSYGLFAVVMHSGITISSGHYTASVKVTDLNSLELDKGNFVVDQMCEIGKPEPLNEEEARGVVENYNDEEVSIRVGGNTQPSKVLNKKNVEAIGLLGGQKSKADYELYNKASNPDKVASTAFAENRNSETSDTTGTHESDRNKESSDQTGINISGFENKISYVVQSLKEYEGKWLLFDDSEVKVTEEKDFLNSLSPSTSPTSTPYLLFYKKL
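In this screen, compounds sit with the deubiquitinase complex (1nM) for 15 min at room temperature before Ub-Rho is added at 150nM final. Fluorescence rise is then followed for 6 reads every 60 seconds.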
D1 antagonist: human D1 dopamine receptor antagonism | activity change, negative = inhibition, % at 10 µM | HEK293 TREx D1 cells, calcium flux, dopamine EC80; hits give low values | P21728 | 360,000 compounds, 3.2% hits | AID 504652; in the data active = activity change below about -30%; note: % is set by controls: 0 for no effect and ±100 for the full control effect
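Allosteric or orthosteric antagonism assessed as attenuation of the calcium response to EC80 dopamine, added 180 s after compound, in induced HEK293 Trex D1 cells loaded with no-wash calcium dye.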
D1 agonist: agonists of human D1 dopamine receptor | HEK293 T-REx D1 cells, calcium flux, agonist mode | AID 504660 | 360,000 compounds, 1% hits | P21728 | activation, % at 2 µM; note: 0% is about no effect
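Agonism was scored from calcium flux recorded over 180 s (1 read/s) after pintool compound addition, following a 10-cycle baseline. Cells were inducible force-coupled HEK293 TREx D1, plated overnight at 30 C and loaded with no-wash calcium dye.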
TRHR enhancer: TRH receptor (human) allosteric enhancement; 360,000 compounds, 0.66% hits; enhancement, % at 2 µM; TRHR cells, fluo-8 calcium fluorescence, EC20 TRH enhancement; in the data active = enhancement above about 30%; note: 0% is about no effect
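Enhancer read-out: after compound pinning and an initial kinetic agonist-mode read, an EC20 of TRH (10 nM final) was injected and fluo-8 calcium signal (Ex 480/Em 530) followed at 1 s/cycle for 100 cycles in TRHR-expressing cells.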
D1 potentiator: human D1 dopamine receptor positive modulation. P21728. HEK293 TREx D1 cells, calcium flux, dopamine EC20 potentiation. potentiation, % at 10 µM. 360,000 compounds, 0.036% hits; in the data active = potentiation above about 30%; note: 0% is about no effect
* = called active by the depositor; ? = inconclusive; . = no result given. Cut-off read from the data, not from the text of the source, unless noted: active = activation above about 30%; inactive = the rest.

SMILES	TRHR ag	USP1 inh	D1 antagonist	D1 agonist	TRHR enhancer	D1 potentiator
COC(=O)c1ccc(OCC(O)CN2C(=O)c3ccccc3C2=O)cc1 (configuration not stated)	0.8	-13.9%	-30.6*	2.6	-1.6	-10.6
COC(=O)c1cccc(NC(=O)N(C)CCc2c(C)nn(C)c2C)c1	0.1	-22.9%	-1.0	-1.0	2.4	-0.3
O=C(c1ccco1)N1CCN(S(=O)(=O)c2ccc3c(c2)CCN3C(=O)C2CC2)CC1	0.2	-21.5%	-46.6*	-0.9	0.7	-1.6
CCc1ccc(N2CCn3c2nc2c3c(=O)n(Cc3c(F)cccc3Cl)c(=O)n2C)cc1	0.4	-17.3%	-21.1	5.9	-5.9	-2.5
Cc1cccc(NC(=O)CSc2cn(CC(=O)N3CCCCCC3)c3ccccc23)c1	-1.7	?	7.2	0.6	2.4	-2.2
O=C(O)c1ccc(Cn2c(SCc3cc(=O)n4cc(Br)ccc4n3)nc3ccsc3c2=O)cc1	1.3	.	-30.8*	1.3	-1.9	4.7
CC1(C)CC(NC(=O)CSc2ccccc2)CC(C)(C)N1	-0.7	-9.4%	-34.4*	1.5	-1.6	-1.1
O=S(=O)(c1ccc2c(c1)OCCO2)N1CCN(S(=O)(=O)c2cccc[n+]2[O-])CC1	-0.7	.	-28.5	0.2	-3.5	1.6
O=Cc1cc([N+](=O)[O-])ccc1N1CCOCC1	0.1	-18.4%	-39.0*	2.0	4.3	14.1
COc1ccc(S(=O)(=O)NCC(c2ccco2)N2CCOCC2)cc1OC (configuration not stated)	0.7	3.5%	.	-0.8	-3.3	-0.4
COc1ccc(NC(=O)CC2CCCC2)cc1OC	0.6	-21.3%	-46.3*	2.6	3.4	-4.9
Cc1cccc(C)c1NC(=O)N1CCN(c2nc3ccccc3s2)CC1	-0.9	-7.2%	-1.0	8.4	-4.1	-5.4
OCC1(Cc2cccc(C(F)(F)F)c2)CCN(Cc2cc(F)cc(F)c2)CC1	1.9	-17.7%	8.1	0.1	-6.2	4.6
CC1CCc2c(cc(-c3ccccc3)n2-c2ccc(C(=O)NC(C)C)cc2)C1 (configuration not stated)	0.7	-3.8%	-39.4*	7.0	2.1	-5.0
CN1/C(=C\C=C2/SC(=S)NC2=O)C(C)(C)c2ccccc21	82.9*	25.1µM*	-28.7	436.1*	0.8	12.4
CCOc1ccc(Nc2nn(-c3ccc(OC(F)(F)F)cc3)nc2C(C)=O)cc1	0.2	-6.2%	-3.0	0.2	-2.4	0.1
Cc1nn2c(=O)cc(COC(=O)COc3ccc(F)cc3)nc2s1	0.3	-15.6%	-3.1	11.0	0.4	-2.4
O=S(=O)(c1ccc(Cl)cc1)N1CCN(c2nc(-c3ccc(Cl)cc3)nc3ccccc23)CC1	-1.2	.	-36.2*	0.0	-0.9	2.1
Cc1nnc(SCC(=O)Nc2nccs2)s1	0.3	-16.3%	6.5	-2.0	-1.2	-6.2
CCOC(=O)c1ccc(NC(=S)Nc2cccc(N)n2)cc1	0.2	-8.7%	-34.2*	1.5	13.1	-3.7
CCS(=O)(=O)NCCc1csc(-c2cccnc2)n1	0.7	2.6%	-35.9*	-0.3	-3.4	4.3
Cc1ccc(SCc2ccc(C(=O)Nc3ccccc3C(=O)NC(C)C)cc2)cc1	0.4	-5.3%	-6.6	10.7	1.4	16.6
O=C(Nc1cccc(Cl)c1Cl)c1cc2nc(-c3ccc(Cl)cc3)cc(C(F)(F)F)n2n1	0.1	-24.1%	14.8	-0.1	-1.8	0.5
CCOc1ccccc1CNC(=O)CN1C(=O)C2CCCCN2c2ccc(C(=O)N(C)C)cc21 (configuration not stated)	-0.3	-3.3%	-10.4	0.3	-0.5	-3.9
Cc1cn2c(=O)cc(COC(=O)c3cccc(NC(=O)COc4ccccc4)c3)nc2s1	-0.8	-12.9%	-10.0	0.1	-7.8	-0.8
SMILES	TRHR ag	USP1 inh	D1 antagonist	D1 agonist	TRHR enhancer	D1 potentiator
Cc1cccc(NC(=O)c2ccc(C(=O)c3ccccc3)cc2)n1	-0.3	?	-34.6*	4.2	-9.3	0.2
COC(=O)c1ccc(OC)c(CN2CCCN(Cc3cc(C)ccc3C)S2(=O)=O)c1	1.0	-16.2%	-5.9	5.7	-4.5	-4.5
COc1ccc(C(=O)NC(C)CCc2ccccc2)c(O)c1 (configuration not stated)	-0.7	-24.2%	-47.7*	16.3	8.9	-6.5
CCOc1ccc(/C=C/C2=Cc3c(sc(NC(=O)CSc4n[nH]c(N)n4)c3C#N)C(C)(C)C2)cc1	19.2	?	96.7	60.0*	14.2	31.4*
C=CCc1ccccc1OCC(O)CN1CCN(Cc2ccc3c(c2)OCO3)CC1 (configuration not stated)	-1.1	-13.3%	-71.3*	13.6	-1.7	-9.7
O=C(Cc1ccccc1)Nc1nc(-c2cccs2)cs1	1.3	-17.8%	-31.2*	3.5	19.6	-8.3
C=CCNC(=S)NNC(=O)CC12CC3CC(CC(C3)C1)C2	0.2	-15.4%	-42.2*	0.6	-26.0	-15.4
Cc1nnc2c3ccccc3nc(N3CCN(c4cccc(Cl)c4)CC3)n12	0.7	?	7.8	1.2	5.2	0.6
COc1ccc(NC(=O)CCc2nc(-c3ccccc3F)no2)cc1	0.3	2.9%	-19.4	11.3	4.5	-4.2
CCOc1cc(CNCc2cccs2)cc(Br)c1OCC	-0.2	-19.0%	-2.1	0.7	10.3	1.0
CC(=O)Nc1ccc(S(=O)(=O)N2CCN(c3ccc([N+](=O)[O-])cc3)CC2)cc1	1.3	-12.7%	-35.2*	5.0	-7.1	-5.3
C=CCNC(=O)NC(=O)COC(=O)/C(C#N)=C/c1cc(C)n(CCC(C)C)c1C	8.7	-20.3%	9.9	3.1	17.6	1.2
COc1ccc(Nc2nc(N3CCCCC3)c3ccccc3n2)cc1	-0.2	-23.9%	-48.9*	8.1	-2.6	-15.5
COc1ccc(CCC(=O)NNC(=O)c2ccc(F)cc2)cc1	0.3	?	-30.0*	0.7	7.8	-4.5
CC(=O)c1cccc(NC(=O)c2sc(-n3nc(C)c(CCC(C)C)c3C)nc2C)c1	-1.2	1.9%	-2.6	-1.8	4.0	0.6
CC(C)[C@H](NC(=O)N1CC(=O)Nc2ccccc21)C(=O)N[C@H](C(=O)O)c1ccccc1	0.4	-16.6%	9.4	4.3	30.4*	-3.5
COc1ccc(Cn2c(SCc3ccc(C(=O)NC4CCCC4)cc3)nc3ccncc32)cc1	-0.9	-32.7%	-30.6*	4.9	-1.6	-2.9
CCc1ccccc1NC(=O)C1COc2ccccc2C1 (configuration not stated)	-0.1	19.1%	0.4	0.4	2.3	4.2
N#C/C(=C\c1cn(Cc2ccc(F)cc2)c2ccccc12)C(=O)NCc1ccco1	1.1	-18.8%	-35.8*	7.2	-2.9	-10.9
CCCS(=O)(=O)N1CCCC(C(=O)Oc2ccccc2Cl)C1 (configuration not stated)	0.5	-19.9%	29.1	-0.3	-4.0	-8.5
